Assay [1] in a line: optical density shifts of acrAB sulA E. coli – strain DRC41, OD650, 48 h, E. coli filamentation inducer project, primary screen (AID 1152).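 Also: E. coli MC1000 strain DRC41 lacking acrAB efflux pump and sulA.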 To be noted: higher = more signal, called active from +8 up or from −8 down.
The nature of assay [2]: probe aLefty1 binding on compound microarray – biochemical, small-molecule microarray, 635/667 nm fluorescence, primary screen (AID 1153).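 Also: score merges spot fluorescence with signal-to-noise ratio from the scanned slide images.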 To be noted: higher = more signal.
A short description of assay [3]: plasmodial surface anion channel blockers, osmotic lysis – cell-based, P. falciparum Indochina, OD700, 1 h, primary screen (AID 1154). The note with it: P. falciparum Indochina infected RBC osmotic lysis, higher = more signal, called active from +8 up or from −8 down.
Assay [4] in a line: plasmodial surface anion channel blockers, osmotic lysis – cell-based, P. falciparum Indochina, OD700, 2 h, primary screen (AID 1155).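 Also: lysis reports solute entry through the parasite surface anion channel PSAC.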 The note with it: P. falciparum Indochina infected erythrocytes, higher = more signal, called active from +8 up or from −8 down.
A short description of assay [5]: changes in parasitized red cell lysis, either direction – P. falciparum Indochina, OD700, 3 h, PSAC antagonist project, primary screen (AID 1156). The note with it: P. falciparum-infected erythrocytes, osmotic lysis, higher = more signal, called active from +8 up or from −8 down.
Assay [6] in a line: plasmodial surface anion channel blockers, osmotic lysis – cell-based, P. falciparum Indochina, OD700, 18 h, primary screen (AID 1157). The note with it: P. falciparum Indochina infected erythrocytes, osmotic lysis OD700, 18 h; higher = more signal, called active from +8 up or from −8 down.
Assay [7] in a line: S6 kinase pathway phospho-S6 level changes – cell-based, A549, cytoblot, luminescence, serum-stimulated, primary screen (AID 1158).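 Also: serum-stimulated A549 lung adenocarcinoma cells; signal is phosphorylated S6 detected by cytoblot immunostaining with HRP secondary.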 To be noted: 5 h, higher = more signal.
Assay [8] has as its target NADPH oxidase 2 (Homo sapiens) (UniProt P04839). The assay is described as follows: compounds shifting NOX2 Amplex Red fluorescence – cell-based, HEK293-NOX2, PMA-stimulated, NOX inhibitor project, primary screen (AID 1159). Also: test concentration not given here. The note with it: 45 min, higher = more signal, called active from +8 up or from −8 down.
In assay [9] the target is NADPH oxidase 4 (Homo sapiens) (UniProt Q9NPH5). Put plainly: compounds shifting NOX4 Amplex Red fluorescence – cell-based, HEK293-NOX4, tetracycline-induced, NOX inhibitor project, primary screen (AID 1160). The note with it: HEK293-NOX4, Amplex Red H2O2 fluorescence, 45 min; higher = more signal, called active from +8 up or from −8 down.
Chain of NADPH oxidase 4 (Homo sapiens) (Q9NPH5 whole entry, looked up): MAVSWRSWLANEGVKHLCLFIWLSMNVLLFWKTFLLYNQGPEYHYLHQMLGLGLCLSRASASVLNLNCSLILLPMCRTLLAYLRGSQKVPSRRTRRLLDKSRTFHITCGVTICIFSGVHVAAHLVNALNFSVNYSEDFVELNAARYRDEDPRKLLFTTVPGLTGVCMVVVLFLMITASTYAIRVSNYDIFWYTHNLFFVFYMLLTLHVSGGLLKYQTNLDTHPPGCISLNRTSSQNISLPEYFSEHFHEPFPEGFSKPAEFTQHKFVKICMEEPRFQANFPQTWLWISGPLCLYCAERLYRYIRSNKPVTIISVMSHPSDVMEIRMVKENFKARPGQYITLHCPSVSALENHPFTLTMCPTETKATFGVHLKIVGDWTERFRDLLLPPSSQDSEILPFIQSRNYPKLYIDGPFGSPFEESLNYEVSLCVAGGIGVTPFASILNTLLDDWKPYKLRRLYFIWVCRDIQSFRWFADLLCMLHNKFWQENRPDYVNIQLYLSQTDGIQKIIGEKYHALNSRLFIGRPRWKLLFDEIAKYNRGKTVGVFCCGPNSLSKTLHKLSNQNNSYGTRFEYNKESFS
Assay [10] addresses NADPH oxidase 5 (Homo sapiens) (UniProt Q96PH1). Put plainly: compounds shifting NOX5 Amplex Red fluorescence – cell-based, HEK293-NOX5, NOX inhibitor project, primary screen (AID 1161). The note with it: HEK293-NOX5, ionomycin, 45 min, higher = more signal.
The nature of assay [11]: compound effects on lung adenocarcinoma cell viability – A549, calcein-AM fluorescence, 48 h, basal, profiling panel (AID 1162). Also: test concentration not given here. To be noted: higher = more signal.
A short description of assay [12]: compound effects on differentiated 3T3-L1 adipocyte viability – cell-based, 3T3-L1 adipocytes, calcein-AM fluorescence, 48 h, basal, profiling panel (AID 1163). Also: test concentration not given here. To be noted: 3T3-L1 adipocytes viability, higher = more signal.
Assay [13] is described as follows: compound effects on hepatocellular carcinoma cell viability – HepG2, calcein-AM fluorescence, 48 h, basal, profiling panel (AID 1164). Also: test concentration not given here. The note with it: higher = more signal.
Assay [14] is described as follows: compound effects on multiple myeloma cell viability – MM1S, calcein-AM fluorescence, 48 h, basal, profiling panel (AID 1165).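 Also: viability of MM1S multiple myeloma cells under basal unstimulated conditions; test concentration not given here.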 To be noted: higher = more signal.
Assay [15] is described as follows: calcein-AM signal in unstimulated myeloma cells – cell-based, calcein-AM fluorescence, 48 h, PK04 Diversity Set, profiling panel (AID 1166).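 Also: cells grown under basal conditions without added stimulus; test concentration not given here.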 To be noted: RPMI8226 myeloma viability, higher = more signal.
The nature of assay [16]: JC-1 mitochondrial signal, unstimulated HepG2 cells – cell-based, JC-1 fluorescence, 24 h, 100 nL compound, profiling panel (AID 1167). Also: test concentration not given here. To be noted: HepG2 mitochondrial potential, higher = more signal.
Assay [17] is described as follows: JC-1 mitochondrial signal, unstimulated adipocytes – cell-based, JC-1 fluorescence, 3T3-L1 adipocytes, 24 h, 100 nL compound, profiling panel (AID 1168). Also: test concentration not given here. To be noted: JC-1 mitochondrial fluorescence, higher = more signal, called active from +8 up or from −8 down.
Assay [18] is described as follows: JC-1 mitochondrial signal, unstimulated myeloma cells – cell-based, JC-1 fluorescence, RPMI8226, 24 h, 100 nL compound, profiling panel (AID 1169). Also: test concentration not given here. The note with it: JC-1 mitochondrial potential fluorescence, higher = more signal.
A short description of assay [19]: JC-1 mitochondrial signal, unstimulated MM1S myeloma – cell-based, JC-1 fluorescence, 24 h, 100 nL compound, profiling panel (AID 1170). Also: test concentration not given here. The note with it: MM1S mitochondrial potential, higher = more signal.
A short description of assay [20]: resazurin metabolic signal in A549 cells – cell-based, resazurin fluorescence, 24 h, PK04 Diversity Set, profiling panel (AID 1171). Also: test concentration not given here. The note with it: A549 viability, higher = more signal, called active from +8 up or from −8 down. (In general: Alamar Blue is a resazurin reagent that responds to reducing activity.)

Activity calls are given as the source filed them.

Chain of NADPH oxidase 5 (Homo sapiens) (Q96PH1 whole entry, looked up): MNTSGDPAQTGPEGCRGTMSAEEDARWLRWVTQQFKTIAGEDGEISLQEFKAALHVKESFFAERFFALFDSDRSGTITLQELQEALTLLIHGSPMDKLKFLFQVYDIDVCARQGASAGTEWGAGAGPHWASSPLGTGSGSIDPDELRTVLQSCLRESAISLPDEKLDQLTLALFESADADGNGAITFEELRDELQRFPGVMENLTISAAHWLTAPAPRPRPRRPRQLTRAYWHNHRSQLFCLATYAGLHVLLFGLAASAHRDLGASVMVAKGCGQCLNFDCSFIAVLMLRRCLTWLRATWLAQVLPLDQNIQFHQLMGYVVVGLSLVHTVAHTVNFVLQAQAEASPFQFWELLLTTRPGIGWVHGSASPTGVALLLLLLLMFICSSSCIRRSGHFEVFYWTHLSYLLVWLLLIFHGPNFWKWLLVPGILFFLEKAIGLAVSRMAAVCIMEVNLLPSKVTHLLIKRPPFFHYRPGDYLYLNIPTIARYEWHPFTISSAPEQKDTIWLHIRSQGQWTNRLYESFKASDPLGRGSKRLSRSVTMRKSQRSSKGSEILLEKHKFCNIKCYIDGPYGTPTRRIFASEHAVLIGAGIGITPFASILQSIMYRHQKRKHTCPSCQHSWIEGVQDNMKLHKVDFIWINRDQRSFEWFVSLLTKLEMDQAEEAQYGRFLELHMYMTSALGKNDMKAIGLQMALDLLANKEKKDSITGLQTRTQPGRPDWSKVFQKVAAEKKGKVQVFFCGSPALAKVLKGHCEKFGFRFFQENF
Chain of NADPH oxidase 2 (Homo sapiens) (P04839 whole entry, looked up): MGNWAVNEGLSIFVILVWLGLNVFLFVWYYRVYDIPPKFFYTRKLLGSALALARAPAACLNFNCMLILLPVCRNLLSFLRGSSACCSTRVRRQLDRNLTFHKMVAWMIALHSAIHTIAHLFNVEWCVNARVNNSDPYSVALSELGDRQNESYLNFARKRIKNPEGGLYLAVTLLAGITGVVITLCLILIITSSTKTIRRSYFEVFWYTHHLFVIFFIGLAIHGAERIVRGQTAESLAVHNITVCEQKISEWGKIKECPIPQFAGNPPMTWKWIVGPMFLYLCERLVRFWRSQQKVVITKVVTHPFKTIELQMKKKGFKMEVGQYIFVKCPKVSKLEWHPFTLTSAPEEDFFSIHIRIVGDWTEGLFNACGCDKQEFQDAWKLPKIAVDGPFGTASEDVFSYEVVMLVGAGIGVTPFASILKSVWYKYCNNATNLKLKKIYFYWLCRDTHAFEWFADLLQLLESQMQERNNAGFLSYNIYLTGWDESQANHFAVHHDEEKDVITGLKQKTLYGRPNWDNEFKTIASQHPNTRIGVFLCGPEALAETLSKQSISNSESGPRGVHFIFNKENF

For `C[C@H]1C2=C3C(CC[C@H]4C(OCc5ccc(F)cc5C(F)(F)F)OC[C@](C)([C@@H]34)N(C(=O)OC(C)(C)C)C2)C(CO)C1CO` (stereo not given in full), the z-score in assay [1] was -2.8 (inactive); in assay [3] it was 1.94 (inactive); in [4], 0.368 (inactive); in assay [5], 2.1 (inactive); in assay [6], 0.864 (inactive); in assay [7], 0.118. Besides, the z-score in assay [8] was -0.678 (inactive); in assay [9], -2.59 (inactive); in assay [10], -1.97; in assay [11] it was -1.49; in [12] it was -0.723; in [13] it was -0.907. The z-score in [14] was -3.22; in assay [15], -4.68; in [16] it was -0.987; in assay [17] it was -1.13 (inactive); in assay [18] it was -0.522; in assay [19] it was 0.0495. The z-score in assay [20] is -0.629 (inactive). This compound also displayed a composite z-score in [2] of 0.687.

Consider `CCOC(=O)C1=CC[C@@H](c2ccc([N+](=O)[O-])cc2)N(S(=O)(=O)c2ccc(C)cc2)[C@H]1c1ccccc1`, for which the z-score in assay [1] was -0.785 (inactive); in [3], 2.13 (inactive); in [4], 1.6 (inactive); in [5] it was 0.106 (inactive); in assay [6], 0.903 (inactive); in assay [7], -0.543. Also, the z-score in [8] was 1.46 (inactive); in [9] it was 1.1 (inactive); in [10] it was 1.43; in [11], -0.143; in assay [12] it was -0.786; in assay [13], 0.239. Further, the z-score in [14] is -0.767; in [15], -0.281; in [16], 2.35; in assay [17], -0.233 (inactive); in assay [18] it was 1.21; in assay [19], -1.25. For the same compound, the z-score in [20] is 0.807 (inactive). In assay [2], this compound gave a composite z-score of 0.206.

Regarding `COCCOC(=O)N1C(=O)[C@@]2(c3cc(C#Cc4ccc(OC)cc4)ccc31)[C@H](C(=O)NC[C@H](O)c1ccccc1)[C@H]1C(=O)O[C@H](c3ccccc3)[C@H](c3ccccc3)N1[C@@H]2c1ccc(O)cc1`, the z-score in assay [1] was -0.16 (inactive); in [3], 1.48 (inactive); in [4], 0.702 (inactive); in assay [5], -0.784 (inactive); in assay [6] it was 0.704 (inactive); in [7], 0.236. In addition, the z-score in [8] is 1.04 (inactive); in [9], 0.0374 (inactive); in assay [10], 0.00809; in assay [11] it was -0.24; in assay [12], 0.711; in assay [13], -0.862. The z-score was -2.08 in [14]; -2.34 in assay [15]; -2.11 in assay [16]; 1.54 (inactive) in assay [17]; -0.723 in assay [18]; 0.122 in assay [19]. The z-score in assay [20] was 0.397 (inactive). In addition, in assay [2], the composite z-score is 0.289.

Consider `O=C1NCC(=O)N2[C@@H]1C[C@@H](C(=O)O)[C@H]2c1ccc(O)cc1`, for which the z-score in assay [1] was 0.533 (inactive); in [3] it was 2.73 (inactive); in assay [4], 0.328 (inactive); in assay [5], -3.02 (inactive); in assay [6], -0.0173 (inactive); in assay [7], -0.174. Further, the z-score in assay [8] is -1.92 (inactive); in [9] it was -0.822 (inactive); in assay [10] it was -1.29; in assay [11] it was 0.391; in [12] it was -0.0074; in [13] it was -0.084. Further, the z-score in [14] was -2.79; in assay [15], -0.0676; in assay [16] it was 0.429; in [17], -0.799 (inactive); in assay [18], 0.233; in assay [19], -0.775. Also, in assay [20], the z-score is 0.249 (inactive). In assay [2], this compound displayed a composite z-score of 0.138.

Turning to `COC(=O)[C@@]1(Cc2ccccc2)[C@H]2c3cc(C(=O)N4CCCC4)[nH]c3C[C@H]2CN1C(=O)c1ccccc1`, the z-score in [1] is -0.875 (inactive); in assay [3] it was 4.64 (inactive); in assay [4], 0.805 (inactive); in assay [5], 0.102 (inactive); in assay [6], 0.717 (inactive); in assay [7], 0.177. The z-score in assay [8] is 0.0123 (inactive); in assay [9], -0.696 (inactive); in [10] it was -0.713; in assay [11] it was -1.12; in assay [12] it was 0.904; in assay [13] it was -0.585. The z-score in [14] is 0.277; in assay [15] it was -1.17; in assay [16] it was 0.288; in assay [17], -1.17 (inactive); in [18] it was -0.786; in assay [19], -0.28. The z-score in assay [20] was 0.412 (inactive). Also, in assay [2], the composite z-score was 0.269.

These data come from PubChem BioAssay.
